In PubChem BioAssay:
Unmarked numbers belong to inactive results. Calls of active or inactive are those of the source. Unless noted, no stated cut-off is given here; in the data, active means inhibition above about 30%; inactive means the rest.

Tests used:
[1] = molecular target: Nuclear receptor coactivator 3 (Homo sapiens) (UniProt Q9Y6Q9); assay: SRC3 coactivator transcriptional activity inhibitors, confirmation, cell-based, luminescence, quadruplicate (AID 588792;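 active means mean inhibition over 43.08%, the solvent-only control mean plus 3 SD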;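 further: 0% = DMSO treated cells and 100% = gossypol at 36 µM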); conditions: HEK293 GAL4-SRC3 luciferase reporter, at 3.6 µM, hits give high values
[2] = tested on: transactivating tegument protein VP16 (Human herpesvirus 1), Gal4-VP16 luciferase reporter; assay: VP16 transactivation inhibitors, counter-screen for SRC3 inhibitor project, cell-based, luminescence, high throughput (AID 588794); conditions: mammalian cells, VP16-driven luciferase reporter luminescence; at 3.6 µM; hits give high values
[3] = molecular target: Nuclear receptor coactivator 1 (Homo sapiens) (UniProt Q15788); assay: SRC1 coactivator transcriptional activity inhibitors, confirmation, cell-based, luminescence, quadruplicate (AID 588820;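 active means mean inhibition above 46.68%, the untreated control wells mean plus 3 SD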;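 further: 0% = DMSO wells and 100% = gossypol 36 µM treated wells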); conditions: HEK293 GAL4-SRC1 luciferase reporter, at 3.6 µM, hits give high values
[4] = VP16 transactivation inhibitors, counter-screen for SRC1 inhibitor project, cell-based, luminescence, high throughput (AID 588824; in the data active means inhibition above about 25%); conditions: cell-based VP16 transactivation luciferase luminescence; at 3.6 µM; hits give high values
[5] = StAR promoter reporter inhibitors, counter-screen for LRH-1 inverse agonist project, cell-based, luminescence, high throughput (AID 651611; in the data active means inhibition above about 28%); conditions: StAR promoter luciferase reporter counterscreen, at 3.6 µM, hits give high values
[6] = molecular target: Nuclear receptor subfamily 5 group A member 2 (Homo sapiens) (UniProt O00482); assay: LRH-1 (NR5A2) inverse agonists, retest, confirmation, cell-based, luminescence (AID 651613; in the data active means inhibition above about 42%;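 further: HEK293T cells co-transfected with LRH-1 and StAR promoter luciferase reporter; 0% = vehicle wells and 100% = parental cells lacking receptor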); conditions: cell-based LRH-1 luciferase reporter, inverse agonism; at 3.6 µM; hits give high values
[7] = molecular target: Steroidogenic factor 1 (Homo sapiens) (UniProt Q13285); assay: SF1 (NR5A1) inverse agonists, counter-screen for LRH-1 inverse agonist project, cell-based, luminescence, high throughput (AID 651614; in the data active means inhibition above about 44%;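 further: cells cotransfected with StAR promoter reporter and SF1 expression vector; 0% = vehicle on cells with receptor and 100% = vehicle on cells lacking receptor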); conditions: cell-based SF1 luciferase reporter, at 3.6 µM, hits give high values
[8] = VP16 transactivation reporter inhibitors, counter-screen for LRH-1 inverse agonist project, cell-based, luminescence, high throughput (AID 651615; in the data active means inhibition above about 33%); conditions: Gal4-VP16 luciferase reporter cells, at 3.6 µM, hits give high values
[9] = tested on: transactivating tegument protein VP16 (Human herpesvirus 1); assay: VP16 transactivation reporter inhibitors, counter-screen for SRC2 inhibitor project, cell-based, luminescence, single concentration (AID 652007; in the data active means inhibition above about 36%); conditions: cell-based VP16 transactivation luciferase reporter, at 8.9 µM, hits give high values
[10] = molecular target: Nuclear receptor coactivator 2 (Homo sapiens) (UniProt Q15596); assay: SRC2 coactivator transcriptional activity inhibitors, confirmation, cell-based, luminescence, HEK293, triplicate (AID 652008;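 active means mean inhibition above 46.5%, the solvent-only control mean plus 3 SD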;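 further: 0% = DMSO-treated cells and 100% = Gossypol at 36 µM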); conditions: HEK293 GAL4-SRC2 luciferase reporter, at 8.9 µM, hits give high values
Nuclear receptor coactivator 2 (Homo sapiens), sequence (Q15596 whole entry, looked up, the tested form may be a part): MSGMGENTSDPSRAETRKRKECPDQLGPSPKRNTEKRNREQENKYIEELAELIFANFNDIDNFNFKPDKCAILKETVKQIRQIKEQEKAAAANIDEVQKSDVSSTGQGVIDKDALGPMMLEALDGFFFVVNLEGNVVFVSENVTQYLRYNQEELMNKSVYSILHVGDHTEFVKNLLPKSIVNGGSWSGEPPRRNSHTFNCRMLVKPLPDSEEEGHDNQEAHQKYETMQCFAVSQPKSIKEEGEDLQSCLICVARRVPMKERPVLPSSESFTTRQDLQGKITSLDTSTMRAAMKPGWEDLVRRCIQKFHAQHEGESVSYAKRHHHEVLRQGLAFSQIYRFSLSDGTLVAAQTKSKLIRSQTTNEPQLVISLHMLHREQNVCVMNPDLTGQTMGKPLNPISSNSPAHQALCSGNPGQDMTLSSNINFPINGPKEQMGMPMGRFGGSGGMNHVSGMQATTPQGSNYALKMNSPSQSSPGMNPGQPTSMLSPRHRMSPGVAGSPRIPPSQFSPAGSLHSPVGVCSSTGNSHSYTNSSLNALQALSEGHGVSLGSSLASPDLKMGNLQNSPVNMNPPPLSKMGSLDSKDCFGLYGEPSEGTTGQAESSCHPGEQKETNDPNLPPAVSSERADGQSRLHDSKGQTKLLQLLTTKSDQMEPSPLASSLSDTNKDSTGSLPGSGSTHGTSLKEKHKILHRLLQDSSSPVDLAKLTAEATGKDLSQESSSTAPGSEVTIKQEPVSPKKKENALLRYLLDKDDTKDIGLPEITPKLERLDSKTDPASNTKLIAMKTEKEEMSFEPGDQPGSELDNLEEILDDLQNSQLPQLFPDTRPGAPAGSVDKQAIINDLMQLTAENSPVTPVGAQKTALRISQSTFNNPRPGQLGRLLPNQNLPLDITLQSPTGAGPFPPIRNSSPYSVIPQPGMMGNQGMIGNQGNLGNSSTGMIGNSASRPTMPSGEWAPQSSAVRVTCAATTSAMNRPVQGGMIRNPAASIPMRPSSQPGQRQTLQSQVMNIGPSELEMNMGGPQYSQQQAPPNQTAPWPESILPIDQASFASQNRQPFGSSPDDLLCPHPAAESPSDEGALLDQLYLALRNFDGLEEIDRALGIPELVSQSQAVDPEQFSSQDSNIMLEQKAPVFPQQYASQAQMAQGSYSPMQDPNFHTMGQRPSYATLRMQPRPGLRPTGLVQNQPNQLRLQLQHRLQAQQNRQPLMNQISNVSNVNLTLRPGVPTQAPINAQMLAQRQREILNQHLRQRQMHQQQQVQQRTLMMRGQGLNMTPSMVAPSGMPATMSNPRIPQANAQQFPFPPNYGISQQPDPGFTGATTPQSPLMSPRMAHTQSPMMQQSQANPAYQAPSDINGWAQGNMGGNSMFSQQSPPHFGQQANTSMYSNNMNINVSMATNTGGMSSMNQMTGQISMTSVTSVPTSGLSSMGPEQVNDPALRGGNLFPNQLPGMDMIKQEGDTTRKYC

Nuclear receptor coactivator 3 (Homo sapiens), sequence (Q9Y6Q9 whole entry, looked up, the tested form may be a part): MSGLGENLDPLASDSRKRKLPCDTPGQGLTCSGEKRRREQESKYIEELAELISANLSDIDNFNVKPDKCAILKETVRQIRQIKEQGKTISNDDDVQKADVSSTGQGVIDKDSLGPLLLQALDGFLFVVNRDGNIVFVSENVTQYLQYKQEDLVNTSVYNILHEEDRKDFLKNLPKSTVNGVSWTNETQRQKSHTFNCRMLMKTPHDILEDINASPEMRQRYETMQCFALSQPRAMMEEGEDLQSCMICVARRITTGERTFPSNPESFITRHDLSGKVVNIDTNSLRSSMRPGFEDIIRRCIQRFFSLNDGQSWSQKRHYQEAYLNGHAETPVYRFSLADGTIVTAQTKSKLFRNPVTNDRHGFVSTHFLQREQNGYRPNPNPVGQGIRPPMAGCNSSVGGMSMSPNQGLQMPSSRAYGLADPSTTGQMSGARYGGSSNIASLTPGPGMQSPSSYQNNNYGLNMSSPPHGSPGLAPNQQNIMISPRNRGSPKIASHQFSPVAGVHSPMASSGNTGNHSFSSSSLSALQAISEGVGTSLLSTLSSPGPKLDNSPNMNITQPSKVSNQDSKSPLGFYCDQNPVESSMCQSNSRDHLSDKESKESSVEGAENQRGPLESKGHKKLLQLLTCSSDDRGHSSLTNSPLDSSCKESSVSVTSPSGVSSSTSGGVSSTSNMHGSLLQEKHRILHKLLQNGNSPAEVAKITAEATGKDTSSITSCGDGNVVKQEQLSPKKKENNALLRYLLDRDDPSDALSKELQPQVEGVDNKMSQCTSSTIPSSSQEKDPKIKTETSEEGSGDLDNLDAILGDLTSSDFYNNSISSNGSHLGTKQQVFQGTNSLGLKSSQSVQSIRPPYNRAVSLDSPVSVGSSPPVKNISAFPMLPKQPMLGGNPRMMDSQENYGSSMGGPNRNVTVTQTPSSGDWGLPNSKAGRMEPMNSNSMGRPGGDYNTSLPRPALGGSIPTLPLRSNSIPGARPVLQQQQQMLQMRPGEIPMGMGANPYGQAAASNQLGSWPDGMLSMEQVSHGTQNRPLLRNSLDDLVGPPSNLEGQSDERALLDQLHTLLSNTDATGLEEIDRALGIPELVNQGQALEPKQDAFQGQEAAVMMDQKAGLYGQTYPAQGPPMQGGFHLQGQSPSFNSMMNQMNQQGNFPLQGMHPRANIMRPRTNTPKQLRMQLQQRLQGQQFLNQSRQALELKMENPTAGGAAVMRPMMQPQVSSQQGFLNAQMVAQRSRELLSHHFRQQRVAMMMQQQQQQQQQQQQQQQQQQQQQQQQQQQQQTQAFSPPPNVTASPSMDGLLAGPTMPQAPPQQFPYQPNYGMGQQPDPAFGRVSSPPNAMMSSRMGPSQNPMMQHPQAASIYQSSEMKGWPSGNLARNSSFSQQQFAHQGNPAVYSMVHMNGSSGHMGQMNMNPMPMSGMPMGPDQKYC
Steroidogenic factor 1 (Homo sapiens), sequence (Q13285 whole entry, looked up, the tested form may be a part): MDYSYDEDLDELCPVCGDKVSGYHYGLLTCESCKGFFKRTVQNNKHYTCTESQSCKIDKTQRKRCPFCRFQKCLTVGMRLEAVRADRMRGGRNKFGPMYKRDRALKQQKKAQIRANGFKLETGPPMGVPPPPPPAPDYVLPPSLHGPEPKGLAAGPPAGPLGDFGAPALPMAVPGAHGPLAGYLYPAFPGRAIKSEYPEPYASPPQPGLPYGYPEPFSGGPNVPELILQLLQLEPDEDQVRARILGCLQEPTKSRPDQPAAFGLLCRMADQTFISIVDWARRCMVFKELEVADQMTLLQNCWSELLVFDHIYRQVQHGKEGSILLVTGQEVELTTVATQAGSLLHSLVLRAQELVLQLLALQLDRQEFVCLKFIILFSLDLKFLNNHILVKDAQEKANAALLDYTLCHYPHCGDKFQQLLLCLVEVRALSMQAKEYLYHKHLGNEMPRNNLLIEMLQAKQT
Nuclear receptor coactivator 1 (Homo sapiens), sequence (Q15788 whole entry, looked up, the tested form may be a part): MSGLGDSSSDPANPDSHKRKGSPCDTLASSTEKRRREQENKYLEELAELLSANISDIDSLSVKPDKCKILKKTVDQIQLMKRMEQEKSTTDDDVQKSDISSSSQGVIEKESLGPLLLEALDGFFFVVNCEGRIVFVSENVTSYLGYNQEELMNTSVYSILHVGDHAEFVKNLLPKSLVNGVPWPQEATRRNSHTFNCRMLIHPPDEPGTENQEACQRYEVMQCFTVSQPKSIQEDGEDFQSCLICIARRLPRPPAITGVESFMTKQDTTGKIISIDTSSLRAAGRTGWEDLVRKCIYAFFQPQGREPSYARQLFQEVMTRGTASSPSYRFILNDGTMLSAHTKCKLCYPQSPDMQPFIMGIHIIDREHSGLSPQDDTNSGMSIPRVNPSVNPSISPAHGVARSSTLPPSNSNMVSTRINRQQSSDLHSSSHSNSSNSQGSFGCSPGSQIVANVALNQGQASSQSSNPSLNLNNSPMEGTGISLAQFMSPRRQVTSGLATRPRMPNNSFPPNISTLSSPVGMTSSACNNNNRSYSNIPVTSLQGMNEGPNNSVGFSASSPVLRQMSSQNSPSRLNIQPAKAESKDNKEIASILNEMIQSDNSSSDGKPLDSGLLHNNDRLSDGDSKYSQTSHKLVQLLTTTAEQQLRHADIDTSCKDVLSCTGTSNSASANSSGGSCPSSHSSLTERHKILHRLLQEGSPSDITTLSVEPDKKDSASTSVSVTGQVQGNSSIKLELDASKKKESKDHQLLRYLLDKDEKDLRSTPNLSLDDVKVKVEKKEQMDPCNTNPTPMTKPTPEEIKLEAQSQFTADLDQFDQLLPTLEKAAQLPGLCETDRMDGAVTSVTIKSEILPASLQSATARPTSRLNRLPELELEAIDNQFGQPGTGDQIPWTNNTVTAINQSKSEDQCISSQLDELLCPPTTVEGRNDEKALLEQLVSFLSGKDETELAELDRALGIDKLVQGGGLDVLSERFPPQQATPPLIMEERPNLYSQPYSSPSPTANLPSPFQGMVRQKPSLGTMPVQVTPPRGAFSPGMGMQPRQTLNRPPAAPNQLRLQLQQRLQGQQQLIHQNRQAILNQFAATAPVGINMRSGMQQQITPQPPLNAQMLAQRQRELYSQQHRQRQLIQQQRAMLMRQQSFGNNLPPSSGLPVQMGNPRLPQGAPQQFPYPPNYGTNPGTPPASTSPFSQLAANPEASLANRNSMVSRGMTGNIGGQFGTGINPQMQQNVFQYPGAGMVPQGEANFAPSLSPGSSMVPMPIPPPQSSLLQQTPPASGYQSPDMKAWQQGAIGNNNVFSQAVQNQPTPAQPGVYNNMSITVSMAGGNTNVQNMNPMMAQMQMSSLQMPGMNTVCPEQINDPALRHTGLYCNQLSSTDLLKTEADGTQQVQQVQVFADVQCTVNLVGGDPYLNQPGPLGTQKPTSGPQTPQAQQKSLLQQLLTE

Compound | inhibition [1] | inhibition [2] | inhibition [3] | inhibition [4] | inhibition [5] | inhibition [6] | inhibition [7] | inhibition [8] | inhibition [9] | inhibition [10]
Cc1ccccc1C(=O)N1CCN(c2ccc(NC(=O)c3ccc4c(c3)OCO4)cc2)CC1 | 55.4% (active) | 72.5% (active) | 60.7% (active) | 72.9% (active) | 60.1% (active) | 75.1% (active) | 76.1% (active) | 80.7% (active) | 10.2% | 27.1%
CN(c1ncnc(N)c1[N+](=O)[O-])C1CCCCC1 | 82.5% (active) | 59.7% (active) | 69.9% (active) | 55.3% (active) | 32.3% (active) | 56.7% (active) | 44.1% (active) | 72.2% (active) | 28.4% | 59.8% (active)
O=C(CCCN1C(=O)/C(=C/c2ccccc2Cl)SC1=S)NNC(=O)c1ccccc1Cl | 58% (active) | 31.3% (active) | 40% | 40.9% (active) | 54.6% (active) | 55.1% (active) | 46.8% (active) | 45% (active) | 80.7% (active) | 87.5% (active)
CN=c1scc(-c2cccs2)n1/N=C/c1ccccc1O | 91.6% (active) | 89.5% (active) | 80% (active) | 81.4% (active) | 90.6% (active) | 90.4% (active) | 91.2% (active) | 89.6% (active) | 96.8% (active) | 97.8% (active)
COc1cc(C=CC(=O)c2cc(OC)c(OC)c(OC)c2)cc(OC)c1OC | 72.3% (active) | 57.4% (active) | 38.1% | 46.4% (active) | 73.1% (active) | 67.1% (active) | 76.1% (active) | 69.1% (active) | 47.7% (active) | 73% (active)
COc1ccc2cc3c(N)nn(C(=O)Cc4c[nH]c5ccccc45)c3nc2c1 | 82.3% (active) | 66.2% (active) | 69% (active) | 63.9% (active) | 51.1% (active) | 64.7% (active) | 55.5% (active) | 83.3% (active) | 31.8% | 73.2% (active)
O=C(CCCN1C(=O)S/C(=C\c2ccccc2)C1=O)NNC(=O)c1ccccc1O | 66% (active) | 58.7% (active) | 54.6% (active) | 53.3% (active) | 54.9% (active) | 64% (active) | 53.8% (active) | 63.8% (active) | 89.2% (active) | 92.8% (active)
Oc1ccc(CCNc2ncnc3ccc(Cl)cc23)cc1 | 64.9% (active) | 61.6% (active) | 60.8% (active) | 62% (active) | 43.6% (active) | 70.5% (active) | 68.7% (active) | 78.6% (active) | 26.7% | 65.6% (active)
Nc1nc(F)nc2c1ncn2[C@@H]1O[C@H](CO)[C@@H](O)[C@H]1O | 98% (active) | 93.4% (active) | 82.7% (active) | 94.4% (active) | 94.5% (active) | 108% (active) | 96.2% (active) | 98.7% (active) | 76.6% (active) | 77.6% (active)
COCC(=O)OC1CCn2c1nc1c2C(=O)C(C)=C(NC(C)=O)C1=O (stereo not given) | 91.9% (active) | 86.7% (active) | 75.1% (active) | 85.7% (active) | 80.1% (active) | 99.7% (active) | 86.6% (active) | 90.8% (active) | 57.3% (active) | 73.5% (active)
COC(=O)c1cn(NC(=O)c2cc([N+](=O)[O-])ccc2F)c(=O)c2ccccc12 | 83.8% (active) | 83.6% (active) | 51.1% (active) | 81% (active) | 89% (active) | 102% (active) | 92.9% (active) | 84.3% (active) | 27.7% | 64.7% (active)
COc1ccc2cc3c(N)nn(C(=O)c4ccccc4Cl)c3nc2c1 | 74.4% (active) | 64.5% (active) | 60.9% (active) | 62.6% (active) | 47.3% (active) | 75.6% (active) | 59.1% (active) | 81.6% (active) | -12.1% | 50% (active)
Cc1cc(C)c(C(=O)/C=C/c2cccc3ccccc23)c(=O)[nH]1 | 72.8% (active) | 56.7% (active) | 55.2% (active) | 63.5% (active) | 94% (active) | 110% (active) | 97.8% (active) | 94.3% (active) | 47.2% (active) | 65.3% (active)
Cc1ccc(/C=C2\SC(=S)N(CCCC(=O)Nc3ccccn3)C2=O)cc1 | 49.1% (active) | 33.9% (active) | 55.7% (active) | 28.9% (active) | 57.5% (active) | 45.8% (active) | 64.2% (active) | 39.1% (active) | 58.3% (active) | 88.4% (active)
COc1ccc(C[C@H](N)C(=O)N[C@H]2[C@@H](O)[C@H](n3cnc4c(N(C)C)ncnc43)O[C@@H]2CO)cc1 | 97% (active) | 94.2% (active) | 89.3% (active) | 91.8% (active) | 97% (active) | 111% (active) | 99.4% (active) | 99.4% (active) | 91% (active) | 92.4% (active)
COc1ccc(CC2C(=O)NC(C)C(=O)N(C)C3Cc4ccc(cc4)Oc4cc(ccc4O)CC(C(=O)NC(C)C(=O)NC(C)C(=O)N2C)N(C)C3=O)cc1 (stereo not given) | 97.6% (active) | 96.4% (active) | 90.6% (active) | 95% (active) | 96% (active) | 110% (active) | 98.6% (active) | 97.2% (active) | 82.2% (active) | 76.9% (active)
CC(=O)Nc1ccc(SCC(=O)c2cc(C)n(-c3ccccc3F)c2C)cc1 | 41% | 9.76% | -10.3% | -5.83% | -29.9% | -14.4% | -11.8% | -26% | -6.67% | 38%
CCC(C)(C)c1ccc(Oc2ccc(N)cc2)cc1 | 64.5% (active) | 52.2% (active) | 51.2% (active) | 48% (active) | 57.4% (active) | 87.3% (active) | 72.8% (active) | 63.9% (active) | 90.3% (active) | 95.4% (active)
COC(=O)c1ccccc1-c1c2ccc(=N)cc-2oc2cc(N)ccc12 | 35% | 55.2% (active) | 28.7% | 48.3% (active) | 62.2% (active) | 109% (active) | 79.1% (active) | 88% (active) | 21.2% | 3.71%
CN1CCN(c2ccc(-c3ccc4ccccc4n3)cc2)CC1 | 72.1% (active) | 62.6% (active) | 34.8% | 36.6% (active) | 63.8% (active) | 8.01% | 64% (active) | 26.9% | 61.1% (active) | 79.3% (active)
O=C(NC1CCCCC1)C(c1cccnc1)N(C(=O)CCl)c1ccccc1Cl (stereo not given) | 81.8% (active) | 64% (active) | 67.1% (active) | 59.1% (active) | 54.7% (active) | 70.4% (active) | 67.5% (active) | 64.8% (active) | 38.6% (active) | 55.5% (active)
COc1ccc2cc3c(N)nn(C(=O)c4ccccc4[N+](=O)[O-])c3nc2c1 | 76.5% (active) | 59.9% (active) | 64.8% (active) | 61.3% (active) | 44.6% (active) | 67.5% (active) | 46.9% (active) | 78% (active) | 3.64% | 46.6% (active)
Nc1ccc(-c2cc3ccccc3oc2=O)cc1 | 43.5% (active) | 20.6% | 45% | 18.9% | 52.2% (active) | 73.5% (active) | 65.2% (active) | 34.1% (active) | 67.1% (active) | 94.6% (active)
COc1cccc2c1C(=O)c1c(O)c3c(c(O)c1C2=O)CC(O)(C(=O)CO)CC3OC1CC(N(C)C)C(O)C(C)O1 (stereo not given) | 96.6% (active) | 97% (active) | 85.8% (active) | 96.7% (active) | 85.1% (active) | 107% (active) | 96% (active) | 96.5% (active) | 36.9% (active) | 57.6% (active)
CC[C@@]1(O)C(=O)OCc2c1cc1n(c2=O)Cc2cc3c(N)cccc3nc2-1 | 91.8% (active) | 77.3% (active) | 58.2% (active) | 74.7% (active) | 84.6% (active) | 104% (active) | 92% (active) | 77.2% (active) | 30.5% | 51.9% (active)
COc1cccc(/C=N/NC(=O)c2c(-c3ccccc3)noc2C)c1O | 38.4% | 37.1% (active) | 24.8% | 34.6% (active) | 68.8% (active) | 52.1% (active) | 64.6% (active) | 67.5% (active) | 2.72% | 33.1%
Cc1cc(C(=O)COC(=O)C2=COCCO2)c(C)n1-c1ccccc1 | 32.9% | 5.84% | -53.9% | -37.1% | 23.9% | -86.4% | 26.1% | -34.8% | 68.8% (active) | 66.6% (active)
C=C(C(=O)c1ccccc1)C(NC(C)(C)C)c1ccccc1 (stereo not given) | 45% (active) | 90.4% (active) | -116% | 90.2% (active) | 58.5% (active) | 93.7% (active) | 87.4% (active) | 92.9% (active) | 78.7% (active) | 44.6%
CC(C)c1ccc(-n2c(-c3ccccc3)c[n+]3c2CCc2ccccc2-3)cc1 | 72.4% (active) | 84% (active) | 63.6% (active) | 84.4% (active) | 76.3% (active) | 108% (active) | 91.6% (active) | 90.1% (active) | 60.1% (active) | 71.4% (active)
CNc1cccnc1C=NNC(N)=S | 71.3% (active) | 40.5% (active) | 58.5% (active) | 17.9% | 25.3% | 57.8% (active) | 52.1% (active) | 30.4% | -4.08% | 9.84%
